RXFP1 ag: qHTS Assay for Agonists of the Relaxin Receptor RXFP1; Potency, µM (doses to about 57.5 µM), for inactives: top-dose activation, hits mostly activators; AID 2676, 2010; HEK293T-RXFP1 cAMP TR-FRET, 30 min; response scale: percent of porcine relaxin response, buffer zero; Relaxin receptor 1 (Homo sapiens), Q9HBX9; hit rate 0.3% among 370,000; also: potency is read from the fitted curve at half-maximal effect; % is scaled to controls: 0 for no effect and ±100 for the full control effect; nearly all actives have a fitted effect of over 60% in size
Target sequence (Q9HBX9 whole entry, looked up): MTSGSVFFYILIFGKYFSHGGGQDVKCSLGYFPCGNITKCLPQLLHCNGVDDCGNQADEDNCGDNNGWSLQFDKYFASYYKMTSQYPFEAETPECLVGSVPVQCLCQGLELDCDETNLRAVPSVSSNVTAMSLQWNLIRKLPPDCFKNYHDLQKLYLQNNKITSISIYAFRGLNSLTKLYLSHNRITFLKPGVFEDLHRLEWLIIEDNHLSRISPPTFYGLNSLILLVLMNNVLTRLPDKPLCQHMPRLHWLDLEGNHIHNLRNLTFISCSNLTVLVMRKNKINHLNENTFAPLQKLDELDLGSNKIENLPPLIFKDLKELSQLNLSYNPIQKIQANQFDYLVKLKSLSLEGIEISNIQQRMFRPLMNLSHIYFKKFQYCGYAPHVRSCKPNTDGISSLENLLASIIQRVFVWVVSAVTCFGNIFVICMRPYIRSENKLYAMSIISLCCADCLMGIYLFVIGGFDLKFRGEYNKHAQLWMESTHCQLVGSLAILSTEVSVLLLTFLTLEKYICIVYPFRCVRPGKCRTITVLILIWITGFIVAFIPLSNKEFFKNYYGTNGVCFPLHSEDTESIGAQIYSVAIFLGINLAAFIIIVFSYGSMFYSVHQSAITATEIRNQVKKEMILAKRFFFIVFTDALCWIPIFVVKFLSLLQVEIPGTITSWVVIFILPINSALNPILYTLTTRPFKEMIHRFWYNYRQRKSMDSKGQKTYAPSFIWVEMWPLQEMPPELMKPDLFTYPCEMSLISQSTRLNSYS
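HEK293T cells stably expressing RXFP1 were pretreated with the PDE4 inhibitor Ro 20174, exposed to compounds for 30 min at 37C, lysed, and cAMP was read by TR-FRET. Data normalized to buffer (basal) and 29 nM porcine relaxin (100%).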
miR-21 reporter: qHTS Assay for Modulators of miRNAs and/orActivators of miR-21. 340,000 tested, under 10 active. HeLa miR-21 FLuc reporter, luciferase, 48 h. AID 2288, 2010. Potency, µM (titrated, usually from 38.3 µM), without a hit: at the top dose activity change, positive = activation, hits mostly activators;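 also: % of control where 0% means no effect; miR-21 action dims this reporter so a rising signal means less miR-21 action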
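Using DMEM plus 10% FBS, HeLa miR-21-FLuc cells are incubated with test compounds (final up to about 40uM) for 48 hours; firefly luciferase signal is then imaged following reagent-mediated lysis.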
Luc counter: Counterscreen for Luciferase (Kinase-Glo TM) Inhibition; AID 1379, 2008; hit rate 0.28% among 200,000; Kinase-Glo luciferase, ATP luminescence, 8 min; Potency, µM (series often up to 38.3 µM), for the others: top-dose activity change, negative = inhibition, usual class: inhibitors; Luciferin 4-monooxygenase (Photuris pensylvanica), Q27757; also: potency is read from the fitted curve at half-maximal effect; % is scaled to controls: 0 for no effect and ±100 for the full control effect; nearly all actives have a fitted effect of over 60% in size
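Compounds were added to a substrate mix at pH 7.2 (50 mM imidazole, 10 uM ATP, within the enzyme's linear range), followed by Kinase-Glo detection reagent; luminescence was measured after 8 minutes at ambient temperature.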
gsp antag: qHTS for Antagonists of gsp, the Etiologic Mutation Responsible for Fibrous Dysplasia/McCune-Albright Syndrome: qHTS; gsp-mutant cells, cAMP HTRF, 30 min; Potency, µM (top dose mostly 76.9 µM), inactives show at the highest dose activity change, negative = inhibition, hits mostly inhibitors; hit rate 0.4% among 340,000; calls by dose curve; cell line not stated here;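 also: intracellular cAMP measured with PDE inhibitor Ro 20-1724 present during compound exposure; potency is read from the fitted curve at half-maximal effect; % is scaled to controls: 0 for no effect and ±100 for the full control effect; nearly all actives have a fitted effect of over 65% in size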
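HTRF cAMP measurement after 30 min RT detection following 30 min, 37C compound treatment alongside […] (added as 300 uM solution) in G418-selected cells seeded at 2000/well and grown 16–24 h.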
gsp agonist: qHTS for Agonist of gsp, the Etiologic Mutation Responsible for Fibrous Dysplasia/McCune-Albright Syndrome: qHTS; gsp mutant cells, cAMP HTRF, 30 min; Potency, µM (highest dose often 76.9 µM), inactives show at the highest dose activation (cAMP increase), most hits filed as activators; hit rate 0.13% among 340,000; AID 624287, 2012; active = well fitted activation curve with a large enough effect; inconclusive = small, poorly fitted or top-dose-only effect, or another doubt; inactive = no such curve, though single readings can be large or run the other way; cell line not stated here;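 also: phosphodiesterase inhibitor Ro 20-1724 added with compounds to block cAMP breakdown; potency is read from the fitted curve at half-maximal effect; nearly all actives have a fitted effect of over 60% in size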
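Cells stably selected in G418 were plated at 2000/well, grown 16-24 hr, then given compounds in DMSO with the PDE inhibitor […] (300 uM solution added) for 30 min at 37C; cAMP was read by HTRF.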
RXFP1 antagonist: qHTS Assay for Antagonists of the Relaxin Receptor RXFP1 | activity change, negative = inhibition, % at 57.5 µM | HEK293-RXFP1, relaxin-stimulated cAMP HTRF, 30 min; stronger effect = lower value | hit rate 0.59% among 350,000 | Relaxin receptor 1 (Homo sapiens), Q9HBX9;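 active = activity change of -60% or lower, but not beyond a set lower limit; inconclusive = change between -60% and -40%, or beyond the set limit; inactive = change above -40%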; also: % is scaled to controls: 0 for no effect and ±100 for the full control effect
Numbers without * were called inactive; ? = inconclusive; . = no result shown; [ ] = dose if it differs, or a comment. Rows were chosen to be rich in hits. Some 1% of all compounds tested hit in one or more screens of this group. Unless noted, calls follow the shape of the dose curve; as a rule, active = well fitted curve in the direction sought with a large enough effect; inconclusive = small, poorly fitted or top-dose-only effect, or another doubt; inactive = no such curve, though single readings can be large; an effect the other way counts as inactive or inconclusive.

SMILES	RXFP1 ag	miR-21 reporter	Luc counter	gsp antag	gsp agonist	RXFP1 antagonist
C[C@H](CO)N1C[C@H](C)[C@H](CN(C)C(=O)c2ccccn2)Oc2ncc(Br)cc2C1=O	.	.	.	.	-30.1%	4.6
CCOc1ccc(CC(=O)N/N=C/c2cccnc2)cc1OCC	-0.8%	-1.0%	.	3.7%	26.6%	5.5
Cc1ccn2c(=O)c(C(=O)NCCc3ccccc3)c(O)nc2c1	?	-2.2%	.	.	.	.
C[C@H]1C[C@H]2[C@@H]3CCC4=CC(=O)C=C[C@]4(C)[C@H]3C(=O)C[C@]2(C)[C@@]1(O)C(=O)CO	.	.	.	.	.	28.8
Cc1nc2c(cnn2-c2ccccc2Cl)c(=O)n1-c1ccc(C(C)C)cc1	0.2%	8.2%	16.6%	35.5µM*	-35.3%	6.7
CC(C(=O)O)c1ccc2c(c1)CC(=O)c1ccccc1S2 (stereo not drawn)	.	.	.	.	.	-11.5
CC(C)(C)OC(=O)NCCCCCNC(=O)c1nc[nH]c1C(=O)NCc1ccc(CNC(=O)OC(C)(C)C)cc1	.	.	.	39.8µM*	.	.
Cc1ccc(CS(=O)(=O)c2ncc(Cl)c(C(=O)Nc3nc4ccc(C)cc4s3)n2)cc1	1.6%	?	.	.	.	.
CC/C=C(/C(=O)N[C@@H]1C(=O)N2C(C(=O)OCOC(=O)C(C)(C)C)=C(COC(N)=O)CS[C@H]12)c1csc(N)n1	.	.	.	.	.	-14.0
CCOC(=O)c1oc2c(c1C)/C(=N/O)CCC2	3.5%	-74.7%	11.2µM*	25.4%	10.7%	11.5
Cc1ccccc1C(=O)N1CCC(C(=O)Nc2nc3ccc(F)cc3s2)CC1	2.0%	.	.	39.8µM*	-1.0%	-23.6
CC(NC(=O)/C(C#N)=C/c1ccc([N+](=O)[O-])o1)c1ccccc1 (stereo not drawn)	-0.3%	?	.	-25.1%	-1.3%	-74.5*
Nc1ccc(-c2nc3ccc(N)cc3s2)cc1	28.5%	5.5%	.	-1.0%	8.9%[15.4 µM]	10.0
O=C(/C=C/c1cccc2ccccc12)c1ccncc1	0.6%	?	1.2%	7.3%	-34.3%	-71.3*
O=C(NCCOC(=O)c1ccc([N+](=O)[O-])cc1)c1cccnc1	?	0.6%	-2.2%	1.9%	17.8µM*	22.7
COc1cc(/C=C2\COC/C(=C\c3cc(OC)c(OC)c(OC)c3)C2=O)cc(OC)c1OC	14.2%	?	.	?	13.5%	-62.8*
CC/C=C\C/C=C\C/C=C\C/C=C\C/C=C\CCC(=O)O[C@H](COCCCCCCCCCCCCCCCC)COP(=O)([O-])OCC[N+](C)(C)C	.	.	-2.5%	.	.	.
Cc1nn(-c2cccc(Cl)c2)c2c1C(c1ccncc1)C(C#N)=C(N)O2 (stereo not drawn)	-0.1%	-2.6%	-3.4%	39.8µM*	-0.6%	-7.2
c1ccc(SSc2ccccn2)nc1	.	.	.	0.5%	-4.4%[15.4 µM]	-66.5*
C/C(CC(=O)Nc1ccccn1)=N\NC(=O)C(=O)Nc1cccc(C)c1	3.0%	-7.6%	-3.0%	-4.6%	-25.0%	-13.8
Cc1ccc2c(c1)-c1nc(-c3ccc4c(c3)NC(=O)CO4)cc(-c3ccc(F)cc3)c1CO2	-0.1%	2.2%	.	.	.	.
Cc1ccc2c(c1C)-c1c(ccc(C)c1C)C(=O)C2=O	.	.	.	18.4%	9.0%	-68.7*
CS(=O)(=O)Nc1ccc(-c2nc3ccccc3s2)cc1	4.0%	0.6%	.	.	.	-9.0
CCOc1ccc(NC(=O)c2ccc(N3CC4CC(C3)c3cccc(=O)n3C4)c(NC(=O)CCN3CCOCC3)c2)cc1 (stereo not drawn)	-3.9%	-5.5%	.	-5.2%	-5.0%	-15.8
Nc1ccc2nc(-c3ccccn3)[nH]c2c1	0.7%	-8.4%	11.2µM*	-22.4%	13.1%	-0.1
SMILES	RXFP1 ag	miR-21 reporter	Luc counter	gsp antag	gsp agonist	RXFP1 antagonist
CCn1c(=O)n(CC)c2cc(N3CCCCC3)c(NC(=O)Nc3ccccc3Cl)cc21	3.2%	11.3%	.	.	.	-9.6
Nc1ccc2nc(-c3ccccc3)[nH]c2c1	25.4%	-30.8%	?	-7.7%	?	5.4
c1ccc2c(c1)[nH]c1c(NCC3CCCO3)ncnc12 (stereo not drawn)	0.6%	14.9%	.	35.5µM*	-1.3%	-4.7
COc1cc(Nc2c(C#N)cnc3cc(OCCCN4CCN(C)CC4)c(OC)cc23)c(Cl)cc1Cl	.	.	.	.	.	-12.8
CS(=O)(=O)Oc1ccc(Br)c2cccnc12	0.2%	-11.3%	.	11.0%	20.3%	-1.2
COc1ccc(CC(=O)N/N=C/c2cccnc2)cc1OC	31.6µM*	-7.4%	.	11.1%	-33.0%	6.6
CCc1cc2c(N3CCN(c4ccccc4)CC3)ncnc2s1	4.0%	29.6%	-0.6%	50.1µM*	-35.1%	-23.5
CCCCOC(=O)CSC1=C(C#N)C(c2ccccc2OCC)C(C#N)C(=O)N1 (stereo not drawn)	2.3%	-11.7%	-0.1%	31.6µM*	28.5%	40.8
Oc1nc(Nc2ccc(F)cc2)sc1/C=C1\C=Nc2ccccc21	2.4%	-34.6%	.	-26.5%	11.8%[15.4 µM]	-104.0*
CS(=O)(=O)n1nc(-c2ccc(Cl)cc2)nc1N	1.4%	-21.1%	-0.6%	5.1%	10.5%[15.4 µM]	-1.2
O=C(Nc1ccc(F)c(F)c1)c1ccc(-n2cncn2)c([N+](=O)[O-])c1	0.8%	.	.	4.5%	-27.0%	-9.7
O=c1c2cnn(-c3ccc(Cl)cc3)c2ncn1Cc1cccc(C(F)(F)F)c1	-1.1%	2.0%	.	.	.	-3.1
N#CC1C(=O)c2ccccc2C1c1ccccc1 (stereo not drawn)	.	.	.	14.8%	17.1%	-92.0*
CC(=O)c1c(C)[nH]c(C(=O)COc2cc(C)ccc2C(C)C)c1C	3.2%	?	4.8%	11.2µM*	-32.4%	-8.3
CCOC(=O)c1ccc(NC(=O)CSc2cc(-c3ccccc3)nc(C)n2)cc1	0.3%	-1.2%	.	.	.	12.9
COc1ccccc1C1CC(=O)Oc2cc3c(cc21)OCO3 (stereo not drawn)	.	.	0.5%[39.9 µM]	.	.	.
Cc1nn(-c2cccc(Cl)c2)c2c1C(c1cccnc1)C(C#N)=C(N)O2 (stereo not drawn)	1.2%	0.4%	2.0%	-6.5%	?	-18.8
Cc1cccc(S(=O)(=O)Nc2nc3ccccc3nc2Nc2ccc3c(c2)OCO3)c1	-0.1%	-1.5%	0.8%	28.2µM*	18.5%[15.4 µM]	6.9
